The values that follow come from PubChem BioAssay (NCATS).

A number with no mark means an inactive call. Records with an inconclusive call do not appear. Active and inactive are the calls of the source. Unless noted, calls follow the shape of the dose curve; as a rule, active = well fitted curve in the direction sought with a large enough effect; inconclusive = small, poorly fitted or top-dose-only effect, or another doubt; inactive = no such curve, though single readings can be large; an effect the other way counts as inactive or inconclusive. A value given as a limit tells only on which side of the number the result lay.

The target in test [1] is Lysosomal acid glucosylceramidase (Homo sapiens) (UniProt P04062). Description: Glucocerebrosidase-p2 (AID 348; in the data active = potency below about 10 µM; also: potency is read from the fitted curve at half-maximal effect). The conditions noted are these: purified GBA, blue fluorogenic substrate, 40 min. In outline: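 Normal human glucocerebrosidase (0.2 nM) with blue fluorogenic substrate (80 uM final) in citrate/phosphate pH 5.9 with 10mM sodium taurocholate, 0.01% tween-20; 40 min RT, NaOH/glycine stop; fluorescence Ex 365/Em 440; AC50 from a titration from 0.6 nM upwards.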

The nature of test [2]: AP1 Signaling Pathway (AID 357; active = well fitted curve in either direction with a large enough effect, not every such curve was filed as active;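 also: ME-180 reporter cells stimulated with EGF at its EC50 level; % is scaled to controls: 0 for no effect and ±100 for the full control effect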). The conditions noted are these: ME-180 AP-1-bla reporter, EGF-induced, beta-lactamase ratio, 5 h; at 7.69 µM (top of the series) unless noted. Summed up:
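Titration-series screen for positive or negative modulators of EC50 EGF-induced signaling in ME-180 cells carrying an AP-1-driven beta-lactamase reporter. After 5 hours at 37 degrees Celsius, CCF4 460nm/530nm emission ratio gave %Activity; AC50 values derived.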

For test [3], the target named is Cytochrome P450 1A2 (Homo sapiens) (UniProt P05177). The experiment in a line: p450-cyp1a2 (AID 410; calls by dose curve; also: potency is read from the fitted curve at half-maximal effect). Summed up: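 Read-out is luminescence from luciferin produced by CYP1A2 demethylation of Luciferin-ME (100uM, at Km). Detection reagent stopped the 60 min NADPH-dependent reaction; signals were normalized to 57 uM furafylline.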
A short description of test [4]: NFAT Signaling Pathway (AID 444; active = well fitted curve in either direction with a large enough effect, not every such curve was filed as active;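 also: carbachol stimulus at about its EC50 of 1 µM final; % is scaled to controls: 0 for no effect and ±100 for the full control effect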). The conditions noted are these: Jurkat NFAT-bla M1, carbachol, beta-lactamase ratio, 5 h; at 7.69 µM (top of the series) unless noted. In outline:
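Read-out: CCF4 FRET ratio (460 nm/530 nm) after 1 h RT dye loading, used for %activity and AC50 from titration series. Cells: Jurkat NFAT-β-lactamase/M1 line, treated with compound plus 1 uM carbachol for 5 h, 37 °C.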

Test [5] is described as follows: Stat Signaling Pathway (AID 446; active = well fitted curve in either direction with a large enough effect, not every such curve was filed as active;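 also: ME-180 cervical cancer cells given 40 pM IL-6 alongside compound; SIE-controlled beta-lactamase reporter measured as 460/530 nm FRET emission ratio; % is scaled to controls: 0 for no effect and ±100 for the full control effect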). Summed up:
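Compound effects on IL-6-induced STAT reporter activity were measured in ME-180 cells. After overnight culture, cells were co-treated with 40 pM IL-6 for 5 hrs before beta-lactamase substrate loading at room temperature.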

In test [6] the target is Glucocorticoid receptor (Homo sapiens) (UniProt P04150). The experiment in a line: GR-GFP Redistribution (AID 450;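 active = compounds whose dose series gives a full or clear partial fitted curve of increased nuclear translocation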; also: potency is read from the fitted curve at half-maximal effect). Particulars: U2OS GR-GFP nuclear translocation, laser cytometry, 2 h.
The target is the same in test [7]. The experiment in a line: GR-EFC Redistribution (AID 451; calls by dose curve; also: potency is read from the fitted curve at half-maximal effect). The conditions noted are these: CHO-K1 GR-EFC translocation, beta-gal luminescence, 2 h. Summed up: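 Translocation of GR-ED fusion to nuclear EA restores b-gal, read by luminescence after 1 h room-temperature detection. Engineered CHO-K1 biosensor cells, 1,000/well, exposed 2 h at 37 C to titrations up to 46 uM final.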

The target in test [8] is Mitogen-activated protein kinase 10 (Mus musculus) (UniProt Q61831). The experiment in a line: JNK3 AlphaScreen Assay (AID 530; active = well fitted curve in either direction with a large enough effect, not every such curve was filed as active;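 also: kinase came from lysate of stimulated human HepG2 cells; signal reports phosphorylation of biotinylated GST-cJun 1-79 at Ser73 with 10 µM ATP; % is scaled to controls: 0 for no effect and ±100 for the full control effect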). Summed up:
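Kinase buffer: 20 mM Tris-HCl pH 7.6, 10 mM MgCl2, 1 mM DTT, 0.1 mM Na3VO4, 0.01% Tween-20; ATP 10 uM. Substrate biotin-GST-cJun(1-79), enzyme from activated HepG2 lysates. Detection by Ser73 phospho-antibody AlphaScreen.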

For test [9], the target named is Cytochrome P450 3A4 (Homo sapiens) (UniProt P08684). The experiment in a line: qHTS Assay for Inhibitors and Substrates of Cytochrome P450 3A4 (AID 884). Also: potency is read from the fitted curve at half-maximal effect; nearly all actives have a fitted effect of over 50% in size. Summed up: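 Luminescent readout of luciferin produced by CYP3A4 (20 nM) dealkylation of Luciferin-PPXE, 25 uM (its KM). NADPH-driven reaction ran 60 min at RT after 10 min compound preincubation; data scaled to 57 uM ketoconazole as 100% inhibition.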

For test [10] the target is unchanged. The experiment in a line: qHTS Assay for Activators of Cytochrome P450 3A4 (AID 885). Also: nearly all actives have a fitted effect of over 65% in size. In outline:
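CYP3A4 activity: Luciferin-PPXE O-dealkylation, 25uM substrate, 200mM KPO4, RT throughout. Read-out is luciferase luminescence; higher values reflect activation.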

Test [11] addresses Cytochrome P450 2C19 (Homo sapiens) (UniProt P33261). The experiment in a line: qHTS Assay for Inhibitors and Substrates of Cytochrome P450 2C19 (AID 899). Also: potency is read from the fitted curve at half-maximal effect; nearly all actives have a fitted effect of over 60% in size. In outline: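 Luminescence readout of luciferin formed from 10uM Luciferin-H EGE (KM level) by 5 nM CYP2C19 in 50mM KPO4. 60 min NADPH-driven reaction at 37C after 10 min compound preincubation; data scaled to 57uM ketoconazole inhibition.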

Test [12] concerns the target Dual specificity protein kinase CLK4 (Homo sapiens) (UniProt Q9HAZ1). The experiment in a line: qHTS Assay for Inhibitors of CDC-like Kinase 4 (ADP-FP Assay) (AID 1795).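 Also: recombinant human CLK4 phosphorylating RS repeat peptide at 1 µM ATP; % is scaled to controls: 0 for no effect and ±100 for the full control effect; nearly all actives have a fitted effect of over 60% in size.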 Summed up:
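Kinase activity was measured as ADP production using Transcreener orange tracer (4 nM) and ADP antibody (1 ug/mL) fluorescence polarization, with ADP calculated from a calibration curve. The 1 h reaction contained 6.25 nM Clk4, 1 uM ATP and 100 uM RS peptide at pH 7.5 with Mg2+.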

The target of test [13] is Ubiquitin carboxyl-terminal hydrolase 1 (Homo sapiens) (UniProt O94782). The experiment in a line: Inhibitors of USP1/UAF1: Pilot qHTS (AID 504865).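 Also: rhodamine fluorescence freed from ubiquitin-rhodamine substrate followed over time; top concentration of the series differs between compounds; % is scaled to controls: 0 for no effect and ±100 for the full control effect; nearly all actives have a fitted effect of over 35% in size.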 In outline: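 Deubiquitinase activity followed as kinetic rhodamine fluorescence release from 150 nM Ub-Rho. 1 nM USP1/UAF1 with compound, after 15 min room-temperature preincubation, in HEPES pH 7.8 buffer containing TCEP, EDTA, BSA and Tween-20.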

The nature of test [14]: HepG2 viability counterscreen (readout 2: ATP content) against the NCATS DSHEA and TCM libraries (AID 1794840).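 Also: HepG2 cells exposed to substances for about 24 h; 0% is about no effect.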 Summed up:
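Readout 1: cellular protease activity, GF-AFC substrate (25 uM final, 30 min, fluorescence 380/510 nm). Readout 2: ATP content by CellTiter-Glo luminescence after 30 min at RT. Both follow ~24 h exposure of HepG2 cells (1,000/well) to substances.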

The target of test [15] is Cytochrome P450 3A4 (Homo sapiens) (UniProt P08684). The experiment in a line: qHTS for inhibitors of CYP3A4 against the NCATS DSHEA and TCM libraries (AID 1919971).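 Also: % is scaled to controls: 0 for no effect and ±100 for the full control effect; inhibition lowers luminescence from luciferin made by CYP3A4.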 Summed up:
(§1)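 Isoform-specific enzyme and substrate levels; enzyme-free wells as background. Reaction: 1x NADPH regenerating system, 30-45 min, room temperature, shielded from light; luminescent detection reagent added, 30 min.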

Test [16] addresses Cytochrome P450 2D6 (Homo sapiens) (UniProt P10635). The experiment in a line: qHTS for inhibitors of CYP2D6 against the NCATS DSHEA and TCM libraries (AID 1919972). Also: % is scaled to controls: 0 for no effect and ±100 for the full control effect. In outline:
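qHTS, concentration–response format with most substances from 19.5 nM. CYP2D6 + pro-luciferin substrate, 15 min with compound, then 1x NADPH regen, 30–45 min RT dark. Glo detection 30 min, luminescence. Quinidine control.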

Test [17] deals with Cytochrome P450 2C9 (Homo sapiens) (UniProt P11712). The experiment in a line: qHTS for inhibitors of CYP2C9 against the NCATS DSHEA and TCM libraries (AID 1919973). In outline:
as §1

Test [18] addresses Cytochrome P450 2C19 (Homo sapiens) (UniProt P33261). Description: qHTS for inhibitors of CYP2C19 against the NCATS DSHEA and TCM libraries (AID 1919974). Summed up:
as §1

Test [19] can be described thus: KB-3-1 P-gp reporter qHTS against the NCATS DSHEA and TCM libraries (AID 1919975). Also: 0% is about no effect. Summed up: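 Cell viability by CellTiter-Glo luminescence following ~72 h compound exposure (concentration-response). Uses parental, non-P-gp-overexpressing KB-3-1 line, 500 cells/well in DMEM/10% FBS, attached ~4 h before dosing.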
Test [20] has as its target Cytochrome P450 1A2 (Homo sapiens) (UniProt P05177). The experiment in a line: qHTS for inhibitors of CYPIA2 against the NCATS DSHEA and TCM libraries (AID 1919976). Summed up: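 Furafylline served as the plate control. Compounds met CYP1A2 and pro-luciferin substrate 15 min before NADPH regeneration solution (1x) was added; after 30-45 min at RT, P450-Glo reagent was added for 30 min and luminescence was measured.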

The target of test [21] is Nuclear receptor subfamily 1 group I member 2 (Homo sapiens) (UniProt O75469). Description: Dual reporter qHTS for agonist of Pregnane X Receptor (hPXR) against the NCATS DSHEA and TCM libraries: Luminescence readout (AID 1920059). Also: 0% is about no effect. In outline:
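Luminescent PXR reporter read (ONE-Glo) after a CellTiter-Fluor viability read, following 24 h, 37C treatment of HepG2 cells stably carrying hPXR-Luc.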

Test [22] shares this target. Description: Dual reporter qHTS for antagonist of Pregnane X Receptor (hPXR) against the NCATS DSHEA and TCM libraries: Luminescence Readout (AID 1920060).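 Also: HepG2 cells carrying hPXR luciferase reporter stimulated with rifampicin at 2 µM; 0% is about no effect.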 In outline:
(§2)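 Antagonist mode: rifampicin 2 uM final co-added with compounds to hPXR-LucHepG2 cells for 24 h at 37C. Viability by CellTiter-Fluor, Ex/Em 405/540 nm, 1 h; reporter by ONE-Glo luminescence.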

Test [23] can be described thus: Dual reporter qHTS for antagonist of Pregnane X Receptor (hPXR) against the NCATS DSHEA and TCM libraries: Fluorescence Readout (AID 1920061). Also: 0% is about no effect. In outline: as §2
The target in test [24] is 3',5'-cyclic-AMP phosphodiesterase 4B (Homo sapiens) (UniProt Q07343). The experiment in a line: qHTS Assay for Inhibitors of PDE-IV (AID 607; active = well fitted activation curve with a large enough effect in the main read-out, with a control signal flat, not every such curve was filed as active; also: % of control where 0% means no effect). Summed up: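 ACTOne HEK293 cells carry a modified cAMP-gated CNG channel and express endogenous PDE4; plated 1000 cells/well, compounds up to 22.9 uM final. Membrane-potential dye fluorescence (ex 535/em 590) was read; parental cells received 10 uM forskolin + 100 uM RO 20-1724.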

Test [25] is described as follows: qHTS Assay for Identification of Small Molecule Agonists for Hypoxia Response Element Signaling Pathway (AID 914; active = well fitted activation curve with a large enough effect in the signal ratio, with a control signal flat, not every such curve was filed as active; the % refers to the signal ratio; also: % of control where 0% means no effect). Particulars: ME-180 (cervical carcinoma) HRE-bla reporter, beta-lactamase ratio, CoCl2, 17 h; activation: hits give high values. In outline:
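A beta-lactamase reporter under hypoxia response element control in ME-180 cells served as the system. Compound titrations plus EC50 CoCl2 ran 17 h at 37 degrees Celsius; AC50 values were fitted from %Activity.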

Sequence of Cytochrome P450 3A4 (Homo sapiens) (P08684 whole entry, looked up, canonical isoform): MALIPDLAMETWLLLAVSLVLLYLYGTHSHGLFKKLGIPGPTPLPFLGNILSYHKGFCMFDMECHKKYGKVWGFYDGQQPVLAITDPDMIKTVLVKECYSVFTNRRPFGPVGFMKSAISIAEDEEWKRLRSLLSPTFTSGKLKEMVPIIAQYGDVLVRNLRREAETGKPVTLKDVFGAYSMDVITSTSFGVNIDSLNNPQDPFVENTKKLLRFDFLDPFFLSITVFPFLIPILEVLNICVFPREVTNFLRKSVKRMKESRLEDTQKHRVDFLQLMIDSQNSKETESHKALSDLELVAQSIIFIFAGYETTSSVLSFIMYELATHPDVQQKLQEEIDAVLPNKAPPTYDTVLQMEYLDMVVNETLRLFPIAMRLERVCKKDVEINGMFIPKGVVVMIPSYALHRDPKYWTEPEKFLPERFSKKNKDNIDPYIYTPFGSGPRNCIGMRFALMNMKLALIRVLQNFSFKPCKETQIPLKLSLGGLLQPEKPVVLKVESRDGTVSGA
Sequence of Ubiquitin carboxyl-terminal hydrolase 1 (Homo sapiens) (O94782 whole entry, looked up): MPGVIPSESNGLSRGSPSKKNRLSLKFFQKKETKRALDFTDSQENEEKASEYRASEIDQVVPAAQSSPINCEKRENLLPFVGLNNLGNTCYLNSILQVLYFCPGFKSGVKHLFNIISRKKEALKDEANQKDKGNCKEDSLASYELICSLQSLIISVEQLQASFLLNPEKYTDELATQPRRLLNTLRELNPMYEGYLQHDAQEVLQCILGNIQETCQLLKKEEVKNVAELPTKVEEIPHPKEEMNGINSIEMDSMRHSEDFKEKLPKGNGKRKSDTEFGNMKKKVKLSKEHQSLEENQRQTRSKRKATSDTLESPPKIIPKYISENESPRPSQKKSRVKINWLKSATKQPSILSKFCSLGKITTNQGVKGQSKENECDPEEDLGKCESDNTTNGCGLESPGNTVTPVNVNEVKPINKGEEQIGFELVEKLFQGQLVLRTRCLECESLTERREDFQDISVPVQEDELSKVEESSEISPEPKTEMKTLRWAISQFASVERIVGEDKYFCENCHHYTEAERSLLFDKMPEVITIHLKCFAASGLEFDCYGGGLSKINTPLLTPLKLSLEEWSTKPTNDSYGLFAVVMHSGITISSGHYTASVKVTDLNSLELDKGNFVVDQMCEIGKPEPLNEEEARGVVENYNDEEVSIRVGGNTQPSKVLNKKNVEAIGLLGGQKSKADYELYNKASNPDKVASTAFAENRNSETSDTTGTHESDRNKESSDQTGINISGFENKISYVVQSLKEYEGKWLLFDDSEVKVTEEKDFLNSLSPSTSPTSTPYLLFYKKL
Sequence of Glucocorticoid receptor (Homo sapiens) (P04150 whole entry, looked up, the tested form may be a part): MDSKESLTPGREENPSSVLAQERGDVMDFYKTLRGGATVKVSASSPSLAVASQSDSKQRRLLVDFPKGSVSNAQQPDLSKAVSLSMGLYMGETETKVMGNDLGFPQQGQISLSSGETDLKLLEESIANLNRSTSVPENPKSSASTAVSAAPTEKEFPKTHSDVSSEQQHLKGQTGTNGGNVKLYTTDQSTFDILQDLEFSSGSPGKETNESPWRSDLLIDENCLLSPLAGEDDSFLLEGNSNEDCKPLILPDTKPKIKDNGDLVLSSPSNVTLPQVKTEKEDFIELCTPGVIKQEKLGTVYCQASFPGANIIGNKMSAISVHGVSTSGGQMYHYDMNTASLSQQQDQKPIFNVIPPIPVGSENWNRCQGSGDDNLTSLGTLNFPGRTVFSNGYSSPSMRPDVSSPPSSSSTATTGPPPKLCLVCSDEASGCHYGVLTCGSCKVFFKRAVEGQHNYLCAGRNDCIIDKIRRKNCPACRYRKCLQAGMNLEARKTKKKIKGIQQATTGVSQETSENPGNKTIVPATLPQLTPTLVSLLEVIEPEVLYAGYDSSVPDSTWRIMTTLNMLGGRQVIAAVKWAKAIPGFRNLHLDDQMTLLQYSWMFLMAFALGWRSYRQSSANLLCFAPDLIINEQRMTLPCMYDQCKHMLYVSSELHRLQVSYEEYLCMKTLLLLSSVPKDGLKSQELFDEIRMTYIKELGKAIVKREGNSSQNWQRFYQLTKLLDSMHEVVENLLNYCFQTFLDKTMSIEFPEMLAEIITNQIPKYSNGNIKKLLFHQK
Sequence of Dual specificity protein kinase CLK4 (Homo sapiens) (Q9HAZ1 whole entry, looked up): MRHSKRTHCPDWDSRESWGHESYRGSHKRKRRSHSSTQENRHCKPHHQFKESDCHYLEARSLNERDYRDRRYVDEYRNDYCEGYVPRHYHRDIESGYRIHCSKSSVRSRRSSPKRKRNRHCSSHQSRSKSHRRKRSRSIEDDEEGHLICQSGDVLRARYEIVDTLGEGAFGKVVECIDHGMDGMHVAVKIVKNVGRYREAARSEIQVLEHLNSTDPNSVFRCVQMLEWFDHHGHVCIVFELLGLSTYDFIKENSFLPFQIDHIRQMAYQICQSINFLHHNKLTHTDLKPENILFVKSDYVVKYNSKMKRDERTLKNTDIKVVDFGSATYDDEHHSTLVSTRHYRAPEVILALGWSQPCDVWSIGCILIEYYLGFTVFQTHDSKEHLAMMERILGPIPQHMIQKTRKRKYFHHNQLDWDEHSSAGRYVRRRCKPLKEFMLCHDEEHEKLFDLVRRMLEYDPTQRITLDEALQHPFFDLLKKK
Sequence of Nuclear receptor subfamily 1 group I member 2 (Homo sapiens) (O75469 whole entry, looked up): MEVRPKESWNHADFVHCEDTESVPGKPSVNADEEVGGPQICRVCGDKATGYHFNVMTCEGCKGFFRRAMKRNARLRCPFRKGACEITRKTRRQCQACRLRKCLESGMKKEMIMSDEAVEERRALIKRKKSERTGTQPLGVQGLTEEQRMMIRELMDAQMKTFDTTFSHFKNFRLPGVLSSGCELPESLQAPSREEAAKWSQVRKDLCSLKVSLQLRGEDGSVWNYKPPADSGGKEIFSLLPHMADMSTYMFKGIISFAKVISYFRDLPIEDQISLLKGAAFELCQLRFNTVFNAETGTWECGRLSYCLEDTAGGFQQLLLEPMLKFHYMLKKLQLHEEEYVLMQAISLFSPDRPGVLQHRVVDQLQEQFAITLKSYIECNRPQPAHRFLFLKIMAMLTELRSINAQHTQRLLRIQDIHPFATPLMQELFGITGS
Sequence of Lysosomal acid glucosylceramidase (Homo sapiens) (P04062 whole entry, looked up): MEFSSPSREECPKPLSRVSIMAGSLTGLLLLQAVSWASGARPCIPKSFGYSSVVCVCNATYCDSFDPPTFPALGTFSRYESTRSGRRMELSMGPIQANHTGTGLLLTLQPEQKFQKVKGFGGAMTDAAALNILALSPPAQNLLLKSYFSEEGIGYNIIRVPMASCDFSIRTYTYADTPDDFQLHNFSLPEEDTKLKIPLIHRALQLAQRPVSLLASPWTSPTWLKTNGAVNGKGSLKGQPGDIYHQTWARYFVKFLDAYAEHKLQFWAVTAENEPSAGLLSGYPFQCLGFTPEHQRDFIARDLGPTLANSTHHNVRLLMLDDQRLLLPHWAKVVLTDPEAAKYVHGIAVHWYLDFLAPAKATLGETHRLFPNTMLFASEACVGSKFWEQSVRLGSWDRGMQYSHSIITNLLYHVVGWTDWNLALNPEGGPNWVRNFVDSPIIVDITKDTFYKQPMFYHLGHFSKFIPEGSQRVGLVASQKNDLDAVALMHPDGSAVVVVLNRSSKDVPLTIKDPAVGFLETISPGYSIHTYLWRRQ
Sequence of Cytochrome P450 1A2 (Homo sapiens) (P05177 whole entry, looked up): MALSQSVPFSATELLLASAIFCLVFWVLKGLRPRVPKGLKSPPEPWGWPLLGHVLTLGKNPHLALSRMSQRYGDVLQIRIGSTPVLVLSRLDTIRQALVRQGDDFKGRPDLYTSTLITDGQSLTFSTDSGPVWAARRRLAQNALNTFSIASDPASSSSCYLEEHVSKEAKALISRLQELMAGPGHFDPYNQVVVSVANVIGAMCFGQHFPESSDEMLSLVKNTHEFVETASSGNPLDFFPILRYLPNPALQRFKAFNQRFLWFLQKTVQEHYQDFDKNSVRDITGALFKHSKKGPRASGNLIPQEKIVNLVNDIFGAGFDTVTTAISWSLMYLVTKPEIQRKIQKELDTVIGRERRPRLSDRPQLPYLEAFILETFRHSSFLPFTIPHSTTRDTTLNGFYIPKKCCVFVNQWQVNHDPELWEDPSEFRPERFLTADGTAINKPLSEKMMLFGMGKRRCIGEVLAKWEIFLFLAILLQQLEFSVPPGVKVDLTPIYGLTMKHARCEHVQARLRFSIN
Sequence of Cytochrome P450 2C19 (Homo sapiens) (P33261 whole entry, looked up): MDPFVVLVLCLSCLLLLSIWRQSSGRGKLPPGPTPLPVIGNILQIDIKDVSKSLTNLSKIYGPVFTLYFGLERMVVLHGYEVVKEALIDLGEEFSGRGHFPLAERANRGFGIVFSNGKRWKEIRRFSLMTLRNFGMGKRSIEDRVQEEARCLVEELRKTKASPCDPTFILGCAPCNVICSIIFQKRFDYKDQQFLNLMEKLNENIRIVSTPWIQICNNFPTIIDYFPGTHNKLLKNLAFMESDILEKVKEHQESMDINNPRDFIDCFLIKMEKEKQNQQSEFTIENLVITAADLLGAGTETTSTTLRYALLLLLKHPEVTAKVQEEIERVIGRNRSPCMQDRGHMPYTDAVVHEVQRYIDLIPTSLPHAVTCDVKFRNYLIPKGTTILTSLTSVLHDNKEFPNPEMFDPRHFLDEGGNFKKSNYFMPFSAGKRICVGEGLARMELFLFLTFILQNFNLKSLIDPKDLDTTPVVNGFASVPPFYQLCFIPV
Sequence of Cytochrome P450 2D6 (Homo sapiens) (P10635 whole entry, looked up): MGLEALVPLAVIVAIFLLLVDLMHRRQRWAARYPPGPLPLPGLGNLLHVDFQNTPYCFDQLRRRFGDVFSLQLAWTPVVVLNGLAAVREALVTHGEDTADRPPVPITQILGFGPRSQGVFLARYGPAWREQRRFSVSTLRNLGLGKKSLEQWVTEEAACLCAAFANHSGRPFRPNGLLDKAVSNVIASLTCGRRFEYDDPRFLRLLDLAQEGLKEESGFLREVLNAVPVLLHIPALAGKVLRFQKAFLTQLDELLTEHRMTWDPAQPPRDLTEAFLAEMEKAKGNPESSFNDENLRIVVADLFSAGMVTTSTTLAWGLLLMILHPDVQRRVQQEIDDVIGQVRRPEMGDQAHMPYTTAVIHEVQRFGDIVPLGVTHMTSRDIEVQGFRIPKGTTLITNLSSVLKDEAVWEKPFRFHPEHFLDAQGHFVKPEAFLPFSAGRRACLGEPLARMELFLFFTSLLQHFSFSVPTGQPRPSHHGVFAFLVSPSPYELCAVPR

As to `COc1ccc(CNc2ncncc2-c2ccccc2OC)c(OC)c1`, the Potency in test [1] is greater than 11.4 µM; in test [3], 5.01 µM (active); in test [6], greater than 46 µM; in test [7], greater than 46 µM; in test [9] it was 0.316 µM (active); in test [11] it was 2 µM (active). The figures for the activity change, negative = inhibition in test [2] and in test [4] were -23.4% and -12.1%, respectively. In addition, the compound was classed as inactive in [5] and in test [10]. Further, the Potency entry in [8], in test [12] and in test [13] was “inactive” throughout.
For `CCCCCC(=O)O`, the compound was called inactive in test [14], in test [19], in [22] and in test [23]. Further, the Potency entry in test [15], in test [16], in test [17], in test [18], in test [20] and in test [21] was “inactive” throughout.
In the case of `COc1ccccc1-c1nc(N2CCN(C)CC2)c2ccccc2n1`, the activity change, negative = inhibition was 9.75% in test [2] and 4.89% in test [4]. Further, the result in test [5] and in test [10] was inactive. In addition, the Potency in test [6] and in test [7] was greater than 46 µM each time. The Potency entry in test [8], in test [24], in test [12] and in [13] was “inactive” in each case.
Regarding `O=c1c(CCc2ccccc2)nc2cnc(N3CCOCC3)nc2n1-c1ccccc1`, the Potency is greater than 11.4 µM in test [1], greater than 9.22 µM in [6] and greater than 46 µM in test [7]. The activity change, negative = inhibition in test [2] was 1.07%; in test [4] it was 1.96%. Further, the compound was classed as inactive in [5]. Moreover, the activation in test [25] is -5.71%. In addition, the Potency result in test [12] and in test [13] was “inactive” each time.
